From PubChem BioAssay (NCI)
About 79,000 compounds went through this panel and 15% of them were active in at least one assay; those are over-represented in the sample as a whole. Activity calls are given as the source filed them. Rule as the data show it: active = growth inhibition above about 70%; inactive = the rest.

Key:
[1] = NCI Yeast Anticancer Drug Screen. Data for the wt2 strain (AID 169);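 also: 0% = growth of vehicle-treated yeast cultures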; conditions: S. cerevisiae wt2 strain growth inhibition, hits give high values
Outline: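 Inhibition of yeast growth was determined after compound treatment, normalised to controls receiving only vehicle.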

[2] = NCI Yeast Anticancer Drug Screen. Data for the sgs1 strain (AID 173);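 also: 0% = growth of vehicle-only control cultures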; conditions: S. cerevisiae sgs1 mutant, hits give high values
Outline: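 Screen format: yeast with repair or checkpoint alterations, compound exposure, growth read relative to vehicle.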

[3] = NCI Yeast Anticancer Drug Screen. Data for the mlh1 rad18 strain (AID 175); conditions: S. cerevisiae mlh1 rad18 strain growth inhibition, hits give high values
Outline: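 Vehicle-treated cultures served as the reference for growth inhibition in a yeast strain carrying DNA damage repair alterations exposed to each compound.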

[4] = NCI Yeast Anticancer Drug Screen. Data for the rad18 strain (AID 177); conditions: S. cerevisiae rad18 mutant growth inhibition, hits give high values
Outline: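 Test articles were incubated with altered yeast defective in DNA damage repair. Results are given as inhibition of growth versus vehicle.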

[5] = NCI Yeast Anticancer Drug Screen. Data for the rad52 strain (AID 147);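 also: 0% = growth of vehicle-treated control cultures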; conditions: S. cerevisiae rad52 mutant growth inhibition, hits give high values
Outline: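 Vehicle-treated cultures served as the reference for growth inhibition of compound-exposed yeast bearing a DNA repair mutation.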

[6] = NCI Yeast Anticancer Drug Screen. Data for the wt1 strain (AID 149);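 also: 0% = growth of vehicle-treated wt1 cultures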; conditions: S. cerevisiae wt1 strain (SPY 50644) growth inhibition, hits give high values
Outline: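 Readout: yeast growth inhibition, normalised to vehicle controls, in the wt1 strain exposed to test compounds.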

[7] = NCI Yeast Anticancer Drug Screen. Data for the rad50EPP+ strain (AID 151);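 also: 0% = growth of vehicle-treated control cultures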; conditions: S. cerevisiae rad50 mutant strain, hits give high values
Outline: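 In this screen, rad50EPP+ yeast were exposed to compounds. Growth inhibition was scored against vehicle-treated controls.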

[8] = NCI Yeast Anticancer Drug Screen. Data for the mgt1 strain (AID 153); conditions: S. cerevisiae mgt1 mutant growth inhibition, hits give high values
Outline: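 mgt1 strain exposed; growth vs vehicle control recorded as inhibition.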

[9] = NCI Yeast Anticancer Drug Screen. Data for the rad50 strain (AID 155);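 also: 0% = growth of vehicle-only cultures of the same strain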; conditions: S. cerevisiae rad50 strain growth inhibition, hits give high values
Outline: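 Compounds were tested on a yeast strain with an engineered DNA damage repair alteration; the reported value is growth inhibition normalised to vehicle treatment.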

[10] = NCI Yeast Anticancer Drug Screen. Data for the mec2-1 strain (AID 157); conditions: S. cerevisiae mec2-1 strain, hits give high values
Outline: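 Vehicle-treated cultures served as reference for growth inhibition of compound-exposed mec2-1 yeast.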

[11] = NCI Yeast Anticancer Drug Screen. Data for the rad14 strain (AID 159);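 also: 0% = growth of vehicle-treated control cultures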; conditions: S. cerevisiae rad14 strain growth inhibition, hits give high values
Outline: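 Compound-treated yeast with a defined DNA-repair lesion; growth inhibition normalised to vehicle-treated cultures.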

[12] = NCI Yeast Anticancer Drug Screen. Data for the sgs1 mgt1 strain (AID 161);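 also: 0% = growth of cultures given vehicle only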; conditions: S. cerevisiae sgs1 mgt1 strain, hits give high values
Outline: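 Inhibition of yeast growth, normalised to vehicle-treated controls, is reported for a strain bearing genetic alterations in DNA damage repair.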

[13] = NCI Yeast Anticancer Drug Screen. Data for the CLN2oe strain (AID 163);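 also: 0% = growth of vehicle-only control cultures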; conditions: S. cerevisiae CLN2oe strain, hits give high values
Outline: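 Inhibition relative to vehicle-treated yeast is reported. Cells: strain with genetic alteration in cell-cycle control, grown with compound.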

[14] = NCI Yeast Anticancer Drug Screen. Data for the cln2 rad14 strain (AID 165);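 also: 0% = growth equal to vehicle treated cultures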; conditions: S. cerevisiae cln2 rad14 strain, hits give high values
Outline: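 Each compound was tested on cln2 rad14 yeast. Inhibition of growth was calculated against vehicle-exposed controls.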

[15] = NCI Yeast Anticancer Drug Screen. Data for the bub3 strain (AID 167); conditions: S. cerevisiae bub3 mutant strain, hits give high values
Outline: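 Growth of a checkpoint-deficient yeast mutant is measured after compound exposure. Values represent inhibition relative to vehicle.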

[16] = NCI Yeast Anticancer Drug Screen. Data for the mlh1 strain (AID 171);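 also: 0% = growth of vehicle-treated control cultures of the same strain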; conditions: S. cerevisiae mlh1 strain growth inhibition, hits give high values
Outline: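 Vehicle-normalised growth inhibition of a repair- or checkpoint-altered yeast strain following compound treatment.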

[17] = at 5.0 µM (retest, dose inferred, filed as 0.5)
[18] = at 50.0 µM (retest, dose inferred, filed as 5.0)

Measured: growth inhibition

CCC1(O)C(=O)OCc2c1cc1n(c2=O)Cc2cc3cc(Cl)ccc3nc2-1 (centres undefined)
inactive: [1]; at 1.2 µM 4% | [1]; at 3.7 µM 19% | [1]; at 11.0 µM 20% | [1]; at 33.0 µM 31% | [1]; at 100.0 µM 47% | [2]; at 1.2 µM 31% | [2]; at 3.7 µM 46% | [2]; at 11.0 µM 69% | [3]; [17] 45% | [3]; [18] 60% | [3]; at 50.0 µM 52.5% | [4]; at 1.2 µM 14% | [4]; at 3.7 µM 14% | [4]; at 11.0 µM 34% | [4]; at 33.0 µM 64%
active: [2]; at 33.0 µM 83% | [2]; at 100.0 µM 80% | [4]; at 100.0 µM 71%

Nc1ccc(Cl)cc1C(=O)c1ccccc1
inactive: [5]; at 1.2 µM -15% | [5]; at 3.7 µM -16% | [5]; at 11.0 µM -15% | [5]; at 33.0 µM 46% | [6]; at 1.2 µM -20% | [6]; at 3.7 µM -10% | [6]; at 11.0 µM -10% | [6]; at 33.0 µM 39% | [7]; at 1.2 µM -7% | [7]; at 3.7 µM -2% | [7]; at 11.0 µM 4% | [7]; at 33.0 µM 44% | [8]; at 1.2 µM -28% | [8]; at 3.7 µM -42% | [8]; at 11.0 µM -43% | [8]; at 33.0 µM 3% | [9]; at 1.2 µM -17% | [9]; at 3.7 µM -19% | [9]; [17] 48% | [9]; at 11.0 µM -4% | [9]; at 33.0 µM 57% | [10]; at 1.2 µM -38% | [10]; at 3.7 µM -33% | [10]; [17] 54% | [10]; at 11.0 µM -18% | [10]; at 33.0 µM 0% | [11]; at 1.2 µM -25% | [11]; at 3.7 µM -23% | [11]; at 11.0 µM -15% | [11]; at 33.0 µM 46% | [12]; [17] -19% | [13]; at 1.2 µM 5% | [13]; at 3.7 µM -5% | [13]; at 11.0 µM 5% | [13]; at 33.0 µM 20% | [14]; [17] 57% | [15]; at 1.2 µM -35% | [15]; at 3.7 µM -40% | [15]; [17] -6% | [15]; at 11.0 µM -52% | [15]; at 33.0 µM -23% | [1]; at 1.2 µM -2% | [1]; at 3.7 µM -5% | [1]; at 11.0 µM -6% | [1]; at 33.0 µM 21% | [16]; at 1.2 µM -23% | [16]; at 3.7 µM -33% | [16]; at 11.0 µM -31% | [16]; at 33.0 µM 22% | [3]; [17] 39% | [4]; at 1.2 µM -12% | [4]; at 3.7 µM -12% | [4]; at 11.0 µM -2% | [4]; at 33.0 µM 69%
active: [5]; at 100.0 µM 97% | [6]; at 100.0 µM 98% | [7]; at 100.0 µM 90% | [8]; at 100.0 µM 97% | [9]; [18] 82% | [9]; at 50.0 µM 91% | [9]; at 100.0 µM 97% | [10]; [18] 86% | [10]; at 50.0 µM 72.2% | [10]; at 100.0 µM 97% | [11]; at 100.0 µM 97% | [12]; [18] 98% | [12]; at 50.0 µM 90.7% | [13]; at 100.0 µM 97% | [14]; [18] 96% | [14]; at 50.0 µM 71.4% | [15]; [18] 96% | [15]; at 50.0 µM 88.1% | [15]; at 100.0 µM 96% | [1]; at 100.0 µM 97% | [16]; at 100.0 µM 97% | [3]; [18] 81% | [3]; at 50.0 µM 88.4% | [4]; at 100.0 µM 97%

CCOP(=O)(CC(C)P(=O)(OCC)OCC)OCC.C[CH2][Sn]([Cl])([Cl])[CH2]C (centres undefined)
active: [5]; at 33.0 µM 79% | [5]; at 100.0 µM 94% | [6]; at 33.0 µM 76% | [6]; at 100.0 µM 93% | [8]; at 100.0 µM 95% | [9]; at 33.0 µM 71% | [9]; at 50.0 µM 82.7% | [9]; at 100.0 µM 92% | [10]; at 50.0 µM 85.4% | [10]; at 100.0 µM 93% | [11]; at 100.0 µM 76% | [15]; at 50.0 µM 84.1% | [15]; at 100.0 µM 91% | [1]; at 33.0 µM 76% | [1]; at 100.0 µM 94% | [16]; at 100.0 µM 95% | [2]; at 33.0 µM 85% | [2]; at 100.0 µM 95% | [4]; at 33.0 µM 75% | [4]; at 100.0 µM 92%
inactive: [5]; at 1.2 µM -4% | [5]; at 3.7 µM -1% | [5]; at 11.0 µM 19% | [6]; at 1.2 µM 0% | [6]; at 3.7 µM 3% | [6]; at 11.0 µM 12% | [7]; at 1.2 µM -1% | [7]; at 3.7 µM 1% | [7]; at 11.0 µM 5% | [7]; at 33.0 µM 4% | [7]; at 100.0 µM 4% | [8]; at 1.2 µM -3% | [8]; at 3.7 µM -1% | [8]; at 11.0 µM 4% | [8]; at 33.0 µM 67% | [9]; at 1.2 µM -7% | [9]; at 3.7 µM -15% | [9]; [17] 16% | [9]; at 11.0 µM -2% | [9]; [18] 14% | [10]; at 1.2 µM 1% | [10]; at 3.7 µM 4% | [10]; [17] 1% | [10]; at 11.0 µM 14% | [10]; at 33.0 µM 69% | [10]; [18] 18% | [11]; at 1.2 µM -3% | [11]; at 3.7 µM 1% | [11]; at 11.0 µM 4% | [11]; at 33.0 µM 19% | [12]; [17] 11% | [12]; [18] 4% | [12]; at 50.0 µM 68.2% | [14]; [17] 6% | [14]; [18] 52% | [14]; at 50.0 µM 50.1% | [15]; at 1.2 µM -2% | [15]; at 3.7 µM 1% | [15]; [17] -9% | [15]; at 11.0 µM 5% | [15]; at 33.0 µM 55% | [15]; [18] 53% | [1]; at 1.2 µM -1% | [1]; at 3.7 µM -2% | [1]; at 11.0 µM 2% | [16]; at 1.2 µM 0% | [16]; at 3.7 µM 2% | [16]; at 11.0 µM 8% | [16]; at 33.0 µM 69% | [2]; at 1.2 µM -8% | [2]; at 3.7 µM 4% | [2]; at 11.0 µM 14% | [3]; [17] -2% | [3]; [18] 28% | [3]; at 50.0 µM 62.7% | [4]; at 1.2 µM -2% | [4]; at 3.7 µM 4% | [4]; at 11.0 µM 24%
